Experimental data from ChEMBL document CHEMBL1157539, “Thousands of chemical starting points for antimalarial lead identification” (Nature, 2010).

system: Plasmodium falciparum; assay: GSK_TCMDC: Inhibition of Plasmodium falciparum 3D7 in whole red blood cells, using parasite LDH activity as an index of growth. Test compounds present at 2uM; type: functional

Compound	Inhibition
CN1CCN(CCCN(Cc2ccc(-c3ccc(CNCc4ccc5c(c4)OCO5)cc3)cc2)C(=O)CCC2CCCC2)CC1.O=C(O)C(F)(F)F	99%
COc1ccc(CNC2Cc3ccccc3C2)cc1-c1ccc(S(=O)(=O)NCCc2ccccn2)s1.O=C(O)C(F)(F)F	92%
Nc1cc(/C=C/c2ccc([N+](=O)[O-])o2)nc2ccccc12	93%
C=CCOC(=O)O[C@@H]1[C@@H](OC(=O)OCC=C)[C@@H](OC)O[C@H](COC(c2ccccc2)(c2ccccc2)c2ccccc2)[C@H]1OC(=O)OCC=C	95%
Cc1ccc(C(=O)Nc2cc(S(=O)(=O)N3CCCC3)ccc2OCC(F)(F)F)cc1	93%
Fc1ccc(CNc2ncc(-c3ccsc3)c(-c3nccs3)n2)cc1	94%
COc1ccc(-c2cccc(NC(=O)c3ccc(Cl)cc3)c2)cc1CN1CCCN(C)CC1.O=C(O)C(F)(F)F	100%
Cc1cc(N/N=C/c2cccc([N+](=O)[O-])c2)c2ccc(F)cc2n1	100%
CC(C)(C)C(C)(C)Cc1ccc(O)c(CN2CCN(c3ccccc3)CC2)c1	99%
CC(C)C(C)(C#N)NC(=O)CSc1nc2ccc([N+](=O)[O-])cc2s1 (stereo not drawn)	95%
O=C(NCc1ccc(C(F)(F)F)cc1)c1cccc(-c2nnc(-c3cccc(-c4cncnc4)c3)o2)c1	96%
CCCCCC(=O)N1CCOC(CCN2CCc3c(c4ccccc4n3C)C2)(c2ccc(Cl)c(Cl)c2)C1 (stereo not drawn)	95%
CC(C)(C)C(=O)Nc1c(-c2cc(=O)oc3cc4c(cc23)CCC4)oc2ccccc12	100%
